Data taken from PubChem BioAssay (NCATS).
Inconclusive results are not listed. Calls of active or inactive are those of the source. Unless noted, calls come from the whole dose curve; as a rule, active = well fitted curve in the direction sought with a large enough effect; inconclusive = small, poorly fitted or top-dose-only effect, or another doubt; inactive = no such curve, though single readings can be large; an effect the other way counts as inactive or inconclusive.

Tests used:
[1] = molecular target: DNA repair nuclease/redox regulator APEX1 (Homo sapiens) (UniProt P27695); experiment: qHTS Validation Assay for Inhibitors of the Human Apurinic/apyrimidinic Endonuclease 1 (APE1) (AID 1705;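 note: TAMRA fluorescence gain over two minutes as APE1 cuts a quenched THF abasic duplex; % is set by controls: 0 for no effect and ±100 for the full control effect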)
Chain of DNA repair nuclease/redox regulator APEX1 (Homo sapiens) (P27695 whole entry, looked up): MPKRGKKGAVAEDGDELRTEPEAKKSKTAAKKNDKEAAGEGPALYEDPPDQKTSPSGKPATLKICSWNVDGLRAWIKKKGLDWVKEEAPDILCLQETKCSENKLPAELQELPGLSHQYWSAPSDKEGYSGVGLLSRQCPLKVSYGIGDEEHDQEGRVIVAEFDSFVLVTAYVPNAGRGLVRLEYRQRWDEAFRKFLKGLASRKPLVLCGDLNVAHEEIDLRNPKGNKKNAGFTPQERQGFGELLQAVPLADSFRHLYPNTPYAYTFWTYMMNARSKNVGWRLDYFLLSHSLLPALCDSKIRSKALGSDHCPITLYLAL
Method in brief: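 Substrate: 50 nM final fluorophore/quencher THF-abasic duplex. Enzyme preincubated with compounds 15 min, RT. Progress derived from fluorescence difference, third minus first kinetic read.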

[2] = qHTS for differential inhibitors of proliferation of Plasmodium falciparum line 7G8 (AID 1815);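 note: parasite growth measured after three days of incubation; plate controls were vehicle wells for no effect and reference inhibitor wells for full effect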
[3] = qHTS for differential inhibitors of proliferation of Plasmodium falciparum line GB4 (AID 1816); conditions: Potency: Plasmodium falciparum GB4 proliferation inhibition;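 note: parasite growth measured after 72 h incubation; 0% = vehicle DMSO and -100% = reference inhibitor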
[4] = qHTS for differential inhibitors of proliferation of Plasmodium falciparum line 3D7 (AID 1876);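 note: parasite growth measured after three days of culture; 0% = vehicle wells and -100% = reference inhibitor wells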
[5] = qHTS for differential inhibitors of proliferation of Plasmodium falciparum line D10 (AID 1877);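 note: parasites grown with compound for 72 h before DNA staining; plate controls were vehicle wells for no effect and reference inhibitor wells for full effect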
[6] = qHTS for differential inhibitors of proliferation of Plasmodium falciparum line Dd2 (AID 1882); conditions: Potency: Plasmodium falciparum Dd2 proliferation inhibition;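 note: compound exposure of 72 h on infected erythrocytes; plate controls were DMSO vehicle for no effect and 0.29 µM artemisinin for full effect; nearly all actives have a fitted effect of over 65% in size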
Method in brief: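 SYBR Green I DNA fluorescence read-out, ex 485/em 535 nm. Signals were normalized to 0.29 uM artemisinin and DMSO wells, then corrected using vehicle-only plates flanking each stack. Parasite growth ran 72 h in erythrocytes before lysis.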

[7] = qHTS for differential inhibitors of proliferation of Plasmodium falciparum line W2 (AID 1883); conditions: Potency: Plasmodium falciparum W2 proliferation inhibition;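 note: parasites grown with compound for 72 h before lysis and staining; 0% = vehicle wells and -100% = control inhibitor wells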
[8] = qHTS for differential inhibitors of proliferation of Plasmodium falciparum line HB3 (AID 1886); conditions: Potency: Plasmodium falciparum HB3 proliferation inhibition;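 note: parasites grown with compound for 72 h before SYBR Green readout; plate controls were vehicle for no effect and reference inhibitor for full effect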
[9] = molecular target: Ferritin light chain (Equus caballus) (UniProt P02791); experiment: qHTS Validation Assay for Identification of Novel General Anesthetics (AID 2323); note: % is set by controls: 0 for no effect and ±100 for the full control effect
Chain of Ferritin light chain (Equus caballus) (P02791 2-175 limits assumed): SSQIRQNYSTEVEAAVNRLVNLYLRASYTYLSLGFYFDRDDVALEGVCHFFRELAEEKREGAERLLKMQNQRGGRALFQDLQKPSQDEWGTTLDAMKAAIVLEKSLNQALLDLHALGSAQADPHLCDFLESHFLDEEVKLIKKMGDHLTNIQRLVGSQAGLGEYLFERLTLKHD
Method in brief: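 Normalized fluorescence response, scaled between free 1-AMA and 1-AMA/apoferritin complex, fitted to a four-parameter Hill equation for concentration-effect values. Binding mix: 10 uM horse-spleen apoferritin, 50% saturated 1-AMA in PBS; read 380/535 nm after 10 min.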

[10] = molecular target: ATP-dependent DNA helicase Q1 (Homo sapiens) (UniProt P46063); experiment: qHTS Validation Assay for Inhibitors of RecQ-Like Dna Helicase 1 (RECQ1) (AID 2353);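 note: plate controls were DMSO vehicle for no effect and enzyme-free control for full effect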
Chain of ATP-dependent DNA helicase Q1 (Homo sapiens) (P46063 whole entry, looked up): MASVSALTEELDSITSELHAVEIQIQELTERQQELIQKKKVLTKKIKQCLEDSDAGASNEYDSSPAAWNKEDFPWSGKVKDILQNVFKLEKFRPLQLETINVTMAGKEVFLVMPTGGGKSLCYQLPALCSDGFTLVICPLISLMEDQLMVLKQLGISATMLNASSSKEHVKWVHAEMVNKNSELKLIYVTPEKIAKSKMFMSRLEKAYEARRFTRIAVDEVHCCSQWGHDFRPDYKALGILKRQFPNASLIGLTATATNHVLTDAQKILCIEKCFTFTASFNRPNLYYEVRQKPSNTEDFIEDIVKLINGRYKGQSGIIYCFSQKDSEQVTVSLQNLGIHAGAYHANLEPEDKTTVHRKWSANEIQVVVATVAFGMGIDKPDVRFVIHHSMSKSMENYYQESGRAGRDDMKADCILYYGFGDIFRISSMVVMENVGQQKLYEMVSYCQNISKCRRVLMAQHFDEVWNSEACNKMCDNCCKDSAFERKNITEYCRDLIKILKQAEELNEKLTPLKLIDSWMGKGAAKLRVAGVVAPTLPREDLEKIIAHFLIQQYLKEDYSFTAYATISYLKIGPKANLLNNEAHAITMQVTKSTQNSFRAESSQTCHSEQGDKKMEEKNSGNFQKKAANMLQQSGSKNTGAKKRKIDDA
Method in brief: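 50 nM RECQ1T1 preincubated 15 min with compound in Tris pH 8.0 buffer with MgCl2, DTT, Tween-20 and 2.5 ug/ml poly(dI-dC); started with 200 nM TAMRA/BHQ-2 forked duplex and 2 mM ATP. Unwinding read as fluorescence (525/598 nm), two reads 2 h apart.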

[11] = Validation screen for inhibitors of Lassa infection (AID 463096; calls by dose curve; note: % is set by controls: 0 for no effect and ±100 for the full control effect)
[12] = Validation screen for small molecules that induce DNA re-replication in MCF 10A normal breast cells (AID 463097); note: 0% is about no effect; nearly all actives have a fitted effect of over 60% in size
Method in brief: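 Following 48 hr compound incubation (37 C, 5% CO2), MCF 10A cells receive Hoechst for 40 min at 37 C. Nuclei are then scanned (excitation 405 nm, emission 500-530 nm) for total fluorescence intensity.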

[13] = Quantitative high throughput screen for delayed death inhibitors of the malarial parasite plastid, 96 hour incubation (AID 488745); note: % is set by controls: 0 for no effect and ±100 for the full control effect; nearly all actives have a fitted effect of over 70% in size
Method in brief: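 P. falciparum carrying an integrated firefly luciferase reporter, grown in erythrocytes (2% hematocrit, 0.1% parasitemia final) in RPMI 1640/0.5% Albumax, was exposed to compound for 96 h (two generations) at 37 C, 5% CO2. Luminescence decrease indicated growth inhibition.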

[14] = Quantitative high throughput screen for delayed death inhibitors of the malarial parasite plastid, 48 hour incubation (AID 488752); note: % is set by controls: 0 for no effect and ±100 for the full control effect; nearly all actives have a fitted effect of over 65% in size
Method in brief: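 Erythrocytes infected with P. falciparum carrying an integrated firefly luciferase reporter (2% hematocrit, 0.1% parasitemia final) were exposed to compounds in RPMI 1640/0.5% Albumax for 48 h at 37 C, 5% CO2. Growth inhibition was scored as reduced luminescence.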

[15] = molecular target: M-phase phosphoprotein 8 (Homo sapiens) (UniProt Q99549); experiment: qHTS Validation Assay for Inhibitors for MPP8 Chromodomain Interactions with Methylated Histone Tails (AID 488949);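 note: 50 nM MPP8 with 50 nM peptide preformed then compounds added for 30 min; AlphaScreen signal from MPP8 chromodomain bound to biotinylated H3K9me3 peptide; top concentration of the series differs between compounds; % is set by controls: 0 for no effect and ±100 for the full control effect; nearly all actives have a fitted effect of over 55% in size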
Chain of M-phase phosphoprotein 8 (Homo sapiens) (Q99549 whole entry, looked up): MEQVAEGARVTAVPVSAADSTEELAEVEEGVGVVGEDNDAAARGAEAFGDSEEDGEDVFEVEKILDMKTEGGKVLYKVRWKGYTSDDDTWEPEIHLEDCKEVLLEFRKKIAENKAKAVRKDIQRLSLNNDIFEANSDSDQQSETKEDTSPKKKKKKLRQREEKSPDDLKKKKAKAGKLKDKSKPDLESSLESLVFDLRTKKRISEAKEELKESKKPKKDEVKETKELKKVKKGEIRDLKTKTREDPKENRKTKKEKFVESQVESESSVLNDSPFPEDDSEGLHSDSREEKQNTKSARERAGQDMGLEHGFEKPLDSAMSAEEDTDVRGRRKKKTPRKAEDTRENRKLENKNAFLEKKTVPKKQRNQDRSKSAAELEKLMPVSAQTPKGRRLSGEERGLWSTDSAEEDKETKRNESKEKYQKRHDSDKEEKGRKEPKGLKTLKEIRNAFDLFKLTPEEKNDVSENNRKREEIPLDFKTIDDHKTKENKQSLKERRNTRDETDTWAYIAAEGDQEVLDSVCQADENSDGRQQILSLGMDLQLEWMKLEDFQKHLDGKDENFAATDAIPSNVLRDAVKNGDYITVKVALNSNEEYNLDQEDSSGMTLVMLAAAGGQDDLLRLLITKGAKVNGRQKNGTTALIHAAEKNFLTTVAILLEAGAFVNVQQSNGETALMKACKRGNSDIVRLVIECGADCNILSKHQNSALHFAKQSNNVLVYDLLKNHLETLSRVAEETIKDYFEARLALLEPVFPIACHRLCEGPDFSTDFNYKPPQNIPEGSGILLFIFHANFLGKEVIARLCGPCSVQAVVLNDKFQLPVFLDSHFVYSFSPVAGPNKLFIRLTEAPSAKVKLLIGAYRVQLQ
Method in brief: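 Chemiluminescent proximity assay: histidine-tag capture via nickel acceptor beads, biotin peptide via streptavidin donor beads. Protein and peptide each at 50 nM, pH 7.4, with 30 min incubations at room temperature for complex formation, compound exposure and bead binding.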

[16] = molecular target: Transient receptor potential cation channel subfamily V member 1 (Homo sapiens) (UniProt Q8NER1); experiment: HTS Assay for Compounds that Act as Enhancers of the Vanilloid Receptor 1 (AID 488979); note: 0% is about no effect
Chain of Transient receptor potential cation channel subfamily V member 1 (Homo sapiens) (Q8NER1 whole entry, looked up): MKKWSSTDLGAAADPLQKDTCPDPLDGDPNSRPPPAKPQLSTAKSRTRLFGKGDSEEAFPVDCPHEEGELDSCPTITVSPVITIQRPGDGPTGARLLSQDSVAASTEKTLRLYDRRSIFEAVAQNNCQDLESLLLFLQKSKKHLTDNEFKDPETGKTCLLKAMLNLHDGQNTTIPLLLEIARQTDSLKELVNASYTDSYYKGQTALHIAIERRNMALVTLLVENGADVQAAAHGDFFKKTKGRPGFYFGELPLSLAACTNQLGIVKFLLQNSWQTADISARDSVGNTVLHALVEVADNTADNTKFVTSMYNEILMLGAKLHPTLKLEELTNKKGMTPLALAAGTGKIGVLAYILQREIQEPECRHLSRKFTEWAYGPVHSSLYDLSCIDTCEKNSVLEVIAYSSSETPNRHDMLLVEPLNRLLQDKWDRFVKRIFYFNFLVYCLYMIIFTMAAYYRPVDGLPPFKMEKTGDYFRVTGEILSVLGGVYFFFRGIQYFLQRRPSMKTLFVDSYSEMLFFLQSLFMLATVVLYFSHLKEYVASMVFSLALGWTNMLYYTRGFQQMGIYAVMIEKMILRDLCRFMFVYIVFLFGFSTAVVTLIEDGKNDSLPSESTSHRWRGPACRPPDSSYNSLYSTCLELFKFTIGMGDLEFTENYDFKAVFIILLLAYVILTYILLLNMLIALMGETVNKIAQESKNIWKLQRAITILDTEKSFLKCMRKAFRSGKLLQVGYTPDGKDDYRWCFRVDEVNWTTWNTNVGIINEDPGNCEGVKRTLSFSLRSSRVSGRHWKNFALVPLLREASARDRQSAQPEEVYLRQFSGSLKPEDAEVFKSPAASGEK
Method in brief: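 Calcium influx kinetics via Fluo-8 (480/520 nm) in TRPV1-expressing cells, 2000/well cultured overnight at 35.5C. Compound-alone read 3 min (agonist phase), followed by EC20 capsaicin challenge for 2 min (enhancer phase).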

[17] = molecular target: ATP-dependent 6-phosphofructokinase (Trypanosoma brucei brucei) (UniProt O15648); experiment: qHTS Assay to Find Inhibitors of T. brucei phosphofructokinase: hit validation (AID 492961);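 note: luminescence reports ADP formed as PFK phosphorylates fructose-6-phosphate with ATP; % is set by controls: 0 for no effect and ±100 for the full control effect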
Chain of ATP-dependent 6-phosphofructokinase (Trypanosoma brucei brucei) (O15648 whole entry, looked up): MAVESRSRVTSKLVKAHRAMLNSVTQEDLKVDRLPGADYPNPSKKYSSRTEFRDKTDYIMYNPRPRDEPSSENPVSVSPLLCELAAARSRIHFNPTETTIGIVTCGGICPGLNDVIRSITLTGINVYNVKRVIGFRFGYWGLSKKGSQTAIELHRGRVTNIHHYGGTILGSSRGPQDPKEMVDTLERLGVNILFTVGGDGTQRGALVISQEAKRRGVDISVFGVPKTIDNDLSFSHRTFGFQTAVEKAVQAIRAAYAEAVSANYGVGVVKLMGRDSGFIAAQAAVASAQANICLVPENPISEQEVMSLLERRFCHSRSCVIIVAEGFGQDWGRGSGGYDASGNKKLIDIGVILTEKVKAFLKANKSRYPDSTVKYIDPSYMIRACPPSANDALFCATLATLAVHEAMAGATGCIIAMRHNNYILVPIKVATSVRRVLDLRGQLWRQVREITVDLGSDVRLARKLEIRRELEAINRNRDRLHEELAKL
Method in brief: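 In this biochemical qHTS validation, titrated compounds were tested against 1.25 nM PFK with 0.1 mM ATP and 0.5 mM F6P. Percent activity came from controls lacking or containing enzyme.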

[18] = molecular target: Thyrotropin-releasing hormone receptor (Homo sapiens) (UniProt P34981); experiment: qHTS for Small Molecule Agonists and Allosteric Enhancers of Human TRH Receptor: Validation Screen for Agonists (AID 493127;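 active = calcium activation more than 3 SD above the typical response in the agonist read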;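 note: intracellular calcium rise by fluo-8 fluorescence before TRH EC20 addition; 0% is about no effect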); conditions: TRH receptor agonist cell assay; at 2 µM; stronger effect = higher value
Chain of Thyrotropin-releasing hormone receptor (Homo sapiens) (P34981 whole entry, looked up): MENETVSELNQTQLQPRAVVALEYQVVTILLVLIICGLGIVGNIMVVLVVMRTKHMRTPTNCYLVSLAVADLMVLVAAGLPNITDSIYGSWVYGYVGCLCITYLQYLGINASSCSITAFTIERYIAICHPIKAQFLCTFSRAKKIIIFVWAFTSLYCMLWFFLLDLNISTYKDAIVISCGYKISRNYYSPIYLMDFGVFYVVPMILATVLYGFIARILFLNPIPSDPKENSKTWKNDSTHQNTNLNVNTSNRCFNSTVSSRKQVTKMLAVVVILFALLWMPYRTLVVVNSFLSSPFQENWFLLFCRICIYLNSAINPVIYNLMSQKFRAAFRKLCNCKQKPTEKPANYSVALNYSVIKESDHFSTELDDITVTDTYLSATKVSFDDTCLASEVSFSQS
Method in brief: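 TRHR-expressing cells were plated overnight in serum-containing medium, then loaded with fluo-8 calcium dye at room temperature for 30 min–1.5 h. After a 10 s baseline, compound was pin-transferred and calcium fluorescence (ex 480/em 530) read kinetically for agonist response.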

[19] = molecular target: Galactokinase (Homo sapiens) (UniProt P51570); experiment: qHTS Validation Assay for Inhibitors of Human Galactokinase (GALK) (AID 493189); note: 0% is about no effect
Chain of Galactokinase (Homo sapiens) (P51570 whole entry, looked up): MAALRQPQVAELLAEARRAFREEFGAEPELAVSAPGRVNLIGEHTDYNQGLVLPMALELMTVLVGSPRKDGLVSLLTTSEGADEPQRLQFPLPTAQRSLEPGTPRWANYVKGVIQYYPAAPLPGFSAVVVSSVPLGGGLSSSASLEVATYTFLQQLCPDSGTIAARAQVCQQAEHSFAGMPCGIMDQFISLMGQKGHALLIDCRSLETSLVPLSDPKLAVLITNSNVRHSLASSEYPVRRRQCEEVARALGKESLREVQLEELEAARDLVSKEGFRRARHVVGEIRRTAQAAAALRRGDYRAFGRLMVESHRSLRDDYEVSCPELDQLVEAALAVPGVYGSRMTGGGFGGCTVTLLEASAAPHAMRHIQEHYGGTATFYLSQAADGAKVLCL
Method in brief: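 Enzyme activity is inferred from ATP consumption: human GALK phosphorylates galactose (100 uM) using 35 uM ATP for 1 h at room temperature, and luciferase-based Kinase-Glo Plus reports unconsumed ATP.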

[20] = Validation screen for small molecules that induce DNA re-replication in SW480 colon adenocarcinoma cells (AID 504364); note: 0% is about no effect
Method in brief: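 SW480 cells seeded at 250 per well were exposed to compound or DMSO for 48 hr at 37 C, 5% CO2, then stained with Hoechst for 40 min. DNA content per nucleus was imaged (405 nm ex, 500-530 nm em).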

[21] = molecular target: Luciferin 4-monooxygenase (Photinus pyralis) (UniProt P08659); experiment: Biochemical firefly luciferase enzyme assay for NPC (AID 624030);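 note: purified P. pyralis luciferase at 10 nM with luciferin and ATP substrate; 0% = DMSO and -100% = full luciferase inhibition by PTC124 control; nearly all actives have a fitted effect of over 70% in size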
Chain of Luciferin 4-monooxygenase (Photinus pyralis) (P08659 whole entry, looked up): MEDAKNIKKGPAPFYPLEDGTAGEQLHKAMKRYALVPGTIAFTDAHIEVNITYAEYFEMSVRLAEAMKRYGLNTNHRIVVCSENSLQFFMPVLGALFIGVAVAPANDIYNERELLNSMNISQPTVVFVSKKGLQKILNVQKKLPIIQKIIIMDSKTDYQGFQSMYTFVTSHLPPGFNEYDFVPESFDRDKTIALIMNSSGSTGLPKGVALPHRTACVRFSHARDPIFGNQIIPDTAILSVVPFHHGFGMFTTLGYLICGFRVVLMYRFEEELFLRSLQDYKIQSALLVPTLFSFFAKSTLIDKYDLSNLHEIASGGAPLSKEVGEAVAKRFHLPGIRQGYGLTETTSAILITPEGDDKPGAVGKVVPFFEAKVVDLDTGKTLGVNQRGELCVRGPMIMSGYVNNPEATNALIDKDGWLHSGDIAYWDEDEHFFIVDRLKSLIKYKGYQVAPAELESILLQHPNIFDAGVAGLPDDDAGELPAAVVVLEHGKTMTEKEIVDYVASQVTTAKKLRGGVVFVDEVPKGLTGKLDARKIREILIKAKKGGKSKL
Method in brief: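 Direct inhibition of firefly luciferase enzyme (10 nM final, 50 mM Tris Acetate) assessed by luminescence within 5 minutes. Percent activity scaled between DMSO and PTC124 positive control, with concentration-effect curves classified by fit quality and response.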

[22] = S16 Schwann cell viability assay (CellTiter-Glo assay) (AID 624031);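 note: cellular ATP luminescence as a viability measure; plate controls were DMSO-treated cells for no effect and cell-free wells for full effect; nearly all actives have a fitted effect of over 70% in size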
Method in brief: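 This viability control uses native rat S16 Schwann cells grown in DMEM plus 10% FBS. After a 24 h compound treatment at 37 °C, CellTiter-Glo luminescence reports ATP content, scaled against DMSO-treated and cell-free wells.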

[23] = S16 Schwann cell PMP22 intronic element beta-lactamase assay (AID 624044; calls by dose curve;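 note: 0% = DMSO and -100% = potassium clavulanate positive control; nearly all actives have a fitted effect of over 15% in size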); conditions: S16 rat Schwann cells, PMP22 element beta-lactamase FRET, 24 h; ratio activity, negative = inhibition: at 38.3 µM (top of the series) unless noted
Method in brief: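 Rat S16 Schwann cells with beta-Lac driven by a PMP22 intronic element, compound-treated 24 h at 37 °C. LiveBLAzer FRET B/G read: 460 nm normalized to potassium clavulanate vs DMSO; 535 nm FRET as viability; concentration-effect curves classified.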

[24] = qHTS profiling for inhibitors of Plasmodium falciparum proliferation (AID 504749);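 note: 0% = DMSO vehicle and full inhibition = artemisinin control; nearly all actives have a fitted effect of over 60% in size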; conditions: P. falciparum in erythrocytes, SYBR Green DNA, 72 h, at 28.7 µM (top of the series)
Method in brief: (§1)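 Three-day growth assay of blood-stage parasites in erythrocytes (0.3% parasitemia, 2.5% hematocrit) at 37 C, 5% CO2, quantified by SYBR Green DNA staining after overnight detergent lysis.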

3D7 = experiment: as above; conditions: P. falciparum in erythrocytes, SYBR Green DNA, 72 h; series mostly up to 28.7 µM
Method in brief: as §1

7G8 = experiment: as above; conditions: P. falciparum in erythrocytes, SYBR Green DNA, 72 h; series mostly up to 12.8 µM
Method in brief: as §1

AA1029 = experiment: as above; conditions: P. falciparum in erythrocytes, SYBR Green DNA, 72 h; series mostly up to 28.7 µM
Method in brief: as §1

AS120 = experiment: as above; conditions: P. falciparum in erythrocytes, SYBR Green DNA, 72 h; series mostly up to 28.7 µM
Method in brief: as §1

ATS189 = experiment: as above; conditions: P. falciparum in erythrocytes, SYBR Green DNA, 72 h; series mostly up to 28.7 µM
Method in brief: as §1

ATS95 = experiment: as above; conditions: P. falciparum in erythrocytes, SYBR Green DNA, 72 h; series mostly up to 28.7 µM
Method in brief: as §1

C2A = experiment: as above; conditions: P. falciparum in erythrocytes, SYBR Green DNA, 72 h; series mostly up to 28.7 µM
Method in brief: as §1

CP185 = experiment: as above; conditions: P. falciparum in erythrocytes, SYBR Green DNA, 72 h; series mostly up to 28.7 µM
Method in brief: as §1

CP191 = experiment: as above; conditions: P. falciparum in erythrocytes, SYBR Green DNA, 72 h; series mostly up to 28.7 µM
Method in brief: as §1

CP192 = experiment: as above; conditions: P. falciparum in erythrocytes, SYBR Green DNA, 72 h; series mostly up to 28.7 µM
Method in brief: as §1

CP194 = experiment: as above; conditions: P. falciparum in erythrocytes, SYBR Green DNA, 72 h; series mostly up to 28.7 µM
Method in brief: as §1

CP201 = experiment: as above; conditions: P. falciparum in erythrocytes, SYBR Green DNA, 72 h; series mostly up to 28.7 µM
Method in brief: as §1

CP203 = experiment: as above; conditions: P. falciparum in erythrocytes, SYBR Green DNA, 72 h; series mostly up to 28.7 µM
Method in brief: as §1

CP211 = experiment: as above; conditions: P. falciparum in erythrocytes, SYBR Green DNA, 72 h; series mostly up to 28.7 µM
Method in brief: as §1

CP215 = experiment: as above; conditions: P. falciparum in erythrocytes, SYBR Green DNA, 72 h; series mostly up to 28.7 µM
Method in brief: as §1

CP217 = experiment: as above; conditions: P. falciparum in erythrocytes, SYBR Green DNA, 72 h; series mostly up to 28.7 µM
Method in brief: as §1

C[C@]12CC[C@H](OS(=O)(=O)O)CC1=CCC1C2CC[C@]2(C)C(=O)CC[C@@H]12 (stereo partly specified)
inactive: Potency [1] | Potency [2] | Potency [3] | Potency [4] | Potency [5] | Potency [6] | Potency [7] | Potency [8] | Potency [9] | outcome [10] | Potency [11] | Potency [12] | Potency [13] | Potency [14] | Potency [15] | outcome [16] | Potency [17] | activation [18] 0.688% | outcome [19] | outcome [20] | Potency [21] | Potency [22] | Potency [23] | activity, negative = inhibition ([24]; parasite line A) -6.88% | activity, negative = inhibition ([24]; parasite line B) 5.59% | Potency (3D7) | Potency (7G8) | Potency (AA1029) | Potency (AS120) | Potency (ATS189) | Potency (ATS95) | Potency (C2A) | Potency (CP185) | Potency (CP191) | Potency (CP192) | Potency (CP194) | Potency (CP201) | Potency (CP203) | Potency (CP211) | Potency (CP215) | Potency (CP217)
